For assay [1], the system named is Plasmodium falciparum Sir2 (PF13_0152, Sir2A). The experiment in a line: Plasmodium falciparum Sir2A binding compounds – biochemical, small-molecule microarray, 635 nm fluorescence, primary screen (AID 1098).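 Note: score merges spot fluorescence intensity with its signal-to-noise ratio.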 As to conditions: fluorescence 635 nm, higher = more signal.
Assay [2] is described as follows: probe aDKK1 binding to arrayed compounds – biochemical, biotinylated probe, 635/667 nm fluorescence, primary screen (AID 1099).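 Note: score merges 667nm spot fluorescence with signal to noise across triplicate slides.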 As to conditions: small-molecule microarray, higher = more signal.
Assay [3] in a line: probe aCHRDL2 binding to arrayed compounds – biochemical, biotinylated probe, 635/667 nm fluorescence, primary screen (AID 1100). As to conditions: small-molecule microarray, higher = more signal.
Assay [4] is described as follows: change in splice reporter luminescence, either direction, cell-based, HEK293, spliceosome inhibition project, primary screen (AID 1101).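 Note: HEK293 cells carrying a splicing-competent luciferase reporter gene; test concentration not given here.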 As to conditions: HEK293 splicing luciferase reporter, 24 h, higher = more signal, called active from +8 up or from −8 down. (In general: In a reporter assay the amount or activity of a reporter protein is the signal.)
Assay [5] deals with Fibroblast growth factor 10 (Homo sapiens) (UniProt O15520). The experiment in a line: compounds binding fibroblast growth factor 10 – biochemical, small-molecule microarray, 635 nm fluorescence, primary screen (AID 1102). The note with it: FGF10 binding, fluorescence 635 nm, higher = more signal.
Fibroblast growth factor 10 (Homo sapiens), sequence (O15520 whole entry, looked up): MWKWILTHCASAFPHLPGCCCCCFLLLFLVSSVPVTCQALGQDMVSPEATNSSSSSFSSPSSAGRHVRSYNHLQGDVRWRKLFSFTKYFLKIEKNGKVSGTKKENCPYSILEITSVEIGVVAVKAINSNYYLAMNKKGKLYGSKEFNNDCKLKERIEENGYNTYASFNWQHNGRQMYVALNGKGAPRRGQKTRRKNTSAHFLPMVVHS
The test system of assay [6] is glycogen synthase kinase-3 (GSK3A per assay name; protocol says GSK3B). The experiment in a line: compounds binding glycogen synthase kinase-3 – biochemical, small-molecule microarray, 635 nm fluorescence, GSK3A, primary screen (AID 1103). Note: the record names both GSK3A and GSK3B. As to conditions: fluorescence 635 nm, higher = more signal.
For assay [7], the target named is Epidermal growth factor receptor (Homo sapiens) (UniProt P00533). The experiment in a line: compounds binding epidermal growth factor receptor – biochemical, small-molecule microarray, 635 nm fluorescence, primary screen (AID 1104).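 Note: score merges 667 nm emission intensity with spot signal to noise over triplicate slides.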 As to conditions: EGFR binding, higher = more signal.
Epidermal growth factor receptor (Homo sapiens), sequence (P00533 whole entry, looked up): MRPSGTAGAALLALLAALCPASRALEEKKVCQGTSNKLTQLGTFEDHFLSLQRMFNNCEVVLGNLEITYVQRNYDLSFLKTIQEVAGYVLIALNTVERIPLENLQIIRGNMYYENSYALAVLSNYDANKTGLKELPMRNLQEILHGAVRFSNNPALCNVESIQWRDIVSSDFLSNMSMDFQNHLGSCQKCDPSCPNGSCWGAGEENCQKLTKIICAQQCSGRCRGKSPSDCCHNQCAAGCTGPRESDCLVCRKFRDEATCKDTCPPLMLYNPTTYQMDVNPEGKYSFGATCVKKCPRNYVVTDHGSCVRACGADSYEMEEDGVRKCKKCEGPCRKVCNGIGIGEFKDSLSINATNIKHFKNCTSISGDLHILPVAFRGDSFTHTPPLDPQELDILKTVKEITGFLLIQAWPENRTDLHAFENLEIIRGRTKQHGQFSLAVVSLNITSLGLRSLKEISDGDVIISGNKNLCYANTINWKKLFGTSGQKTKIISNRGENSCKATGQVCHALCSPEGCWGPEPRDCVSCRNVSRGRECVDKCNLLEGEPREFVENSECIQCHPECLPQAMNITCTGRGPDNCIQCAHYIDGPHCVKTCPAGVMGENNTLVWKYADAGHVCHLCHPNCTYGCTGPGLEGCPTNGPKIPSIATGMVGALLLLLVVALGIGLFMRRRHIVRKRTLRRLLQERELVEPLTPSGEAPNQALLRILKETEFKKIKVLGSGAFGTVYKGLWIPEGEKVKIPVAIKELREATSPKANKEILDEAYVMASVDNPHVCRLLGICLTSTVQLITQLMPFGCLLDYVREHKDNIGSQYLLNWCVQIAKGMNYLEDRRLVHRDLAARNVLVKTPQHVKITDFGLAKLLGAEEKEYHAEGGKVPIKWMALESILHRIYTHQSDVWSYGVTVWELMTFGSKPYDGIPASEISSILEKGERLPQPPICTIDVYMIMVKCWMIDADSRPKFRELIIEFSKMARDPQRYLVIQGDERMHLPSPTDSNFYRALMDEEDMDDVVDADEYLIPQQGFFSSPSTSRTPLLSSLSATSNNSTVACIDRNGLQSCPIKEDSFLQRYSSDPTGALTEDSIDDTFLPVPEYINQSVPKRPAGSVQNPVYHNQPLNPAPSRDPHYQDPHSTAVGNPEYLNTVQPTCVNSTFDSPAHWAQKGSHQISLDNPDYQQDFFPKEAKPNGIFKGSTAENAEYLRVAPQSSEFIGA
The target of assay [8] is Follistatin-related protein 3 (Homo sapiens) (UniProt O95633). The experiment in a line: compounds binding follistatin-related protein 3 – biochemical, small-molecule microarray, 635 nm fluorescence, primary screen (AID 1105).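 Note: score merges emission near 667 nm and signal to noise per printed spot across three slides.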 As to conditions: FSTL3 binding, higher = more signal.
Follistatin-related protein 3 (Homo sapiens), sequence (O95633 whole entry, looked up): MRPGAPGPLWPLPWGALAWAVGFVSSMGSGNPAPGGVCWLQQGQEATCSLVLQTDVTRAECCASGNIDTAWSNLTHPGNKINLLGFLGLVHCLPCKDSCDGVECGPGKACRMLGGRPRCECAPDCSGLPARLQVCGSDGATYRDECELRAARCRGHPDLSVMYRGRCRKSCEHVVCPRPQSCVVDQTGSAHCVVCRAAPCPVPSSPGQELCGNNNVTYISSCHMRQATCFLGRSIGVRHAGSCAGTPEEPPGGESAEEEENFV
Assay [9] deals with Dickkopf-related protein 1 (Homo sapiens) (UniProt O94907). The experiment in a line: small molecules binding DKK1 protein – biochemical, small-molecule microarray, 635 nm fluorescence scan, primary screen (AID 1106).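 Note: score merges emission near 667 nm with signal to noise over three replicate slides.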 As to conditions: higher = more signal.
Dickkopf-related protein 1 (Homo sapiens), sequence (O94907 whole entry, looked up): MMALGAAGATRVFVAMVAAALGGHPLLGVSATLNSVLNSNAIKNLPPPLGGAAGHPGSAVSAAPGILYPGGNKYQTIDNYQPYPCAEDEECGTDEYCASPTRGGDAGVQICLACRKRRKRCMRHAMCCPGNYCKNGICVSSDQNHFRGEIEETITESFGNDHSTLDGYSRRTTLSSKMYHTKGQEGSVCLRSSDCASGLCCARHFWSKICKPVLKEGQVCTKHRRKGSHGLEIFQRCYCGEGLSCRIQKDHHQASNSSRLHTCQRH
Assay [10] concerns Inhibin beta A chain (activin A). The experiment in a line: small molecules binding activin A – biochemical, small-molecule microarray, 635 nm fluorescence scan, primary screen (AID 1107).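 Note: mouse activin A protein probed at 4.33 µg/mL on printed slides; score merges bound-protein fluorescence near 667 nm with spot signal-to-noise.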 The note with it: INHBA, higher = more signal.
Assay [11] deals with Human papillomavirus type 1a protein E7 (residues 44-93). The experiment in a line: small molecules binding HPV E7 44-93 – biochemical, small-molecule microarray, residues 44-93, 635 nm fluorescence, primary screen (AID 1108).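 Note: E7 fragment applied at 1 µg/mL in TBST for 1 h at 4 C; score combines spot fluorescence with its signal to noise ratio.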 As to conditions: fluorescence 635 nm, higher = more signal.
A short description of assay [12]: hepatitis C replication reporter changes, two-sided – Huh7 cells, luciferase reporter, HCV replication inhibitor project, primary screen (AID 1109).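 Note: huh7 hepatoma cells harbouring a luciferase neomycin HCV replicon reporter; luciferase luminescence as measure of HCV replicon replication; test concentration not given here.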 As to conditions: Huh7 HCV replicon luciferase reporter, 48 h; higher = more signal.
Assay [13] deals with Left-right determination factor 2 (Homo sapiens) (UniProt O00292). The experiment in a line: small molecules binding LEFTY2 protein – biochemical, small-molecule microarray, 635 nm fluorescence scan, primary screen (AID 1110). As to conditions: higher = more signal.
Left-right determination factor 2 (Homo sapiens), sequence (O00292 whole entry, looked up): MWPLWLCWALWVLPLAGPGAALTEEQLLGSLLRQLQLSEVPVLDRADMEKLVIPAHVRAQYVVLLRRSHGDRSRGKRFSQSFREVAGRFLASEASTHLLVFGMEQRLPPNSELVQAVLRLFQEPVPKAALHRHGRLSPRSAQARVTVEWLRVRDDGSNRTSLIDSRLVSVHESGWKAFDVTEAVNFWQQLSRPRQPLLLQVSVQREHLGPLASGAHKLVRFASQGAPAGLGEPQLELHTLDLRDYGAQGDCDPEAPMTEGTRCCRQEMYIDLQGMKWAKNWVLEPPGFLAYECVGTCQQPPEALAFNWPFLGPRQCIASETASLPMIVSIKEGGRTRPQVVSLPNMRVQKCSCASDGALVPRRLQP
Assay [14] concerns the target Calmodulin-1 (Homo sapiens) (UniProt P0DP23). The experiment in a line: small molecules binding calmodulin-1 with EGTA – biochemical, small-molecule microarray, Cy5-labelled CALM1, profiling panel (AID 1111).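 Note: labelled calmodulin applied in Tris saline Tween buffer holding calcium plus EGTA and DTT.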 The note with it: Cy5-CALM1 binding fluorescence, higher = more signal.
The target is the same in assay [15]. The experiment in a line: small molecules binding Ca-loaded calmodulin-1 – biochemical, small-molecule microarray, Cy5-labelled CALM1, plus calcium, artefact control for SMM control-protein annotation, profiling panel (AID 1112).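 Note: score merges spot fluorescence with signal to noise from triplicate slides.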 As to conditions: Cy5-CALM1 binding fluorescence, higher = more signal.
Assay [16] in a line: probe aWnt5a binding to arrayed compounds – biochemical, biotinylated probe, 635/667 nm fluorescence, primary screen (AID 1113).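 Note: score merges 667 nm fluorescence intensity with signal-to-noise per printed feature.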 As to conditions: small-molecule microarray, higher = more signal.
Assay [17] can be described thus: probe aShh binding to arrayed compounds – biochemical, biotinylated probe, 635/667 nm fluorescence, primary screen (AID 1114).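 Note: probe is biotin-labelled aShh protein from a stem cell growth factor screen; measures binding of labelled protein to compounds printed on the slide; score merges feature fluorescence at 667 nm with signal-to-noise.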 As to conditions: small-molecule microarray, higher = more signal.
Assay [18] is described as follows: probe aNog binding to arrayed compounds – biochemical, biotinylated probe, 635/667 nm fluorescence, primary screen (AID 1115).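 Note: probe is biotinylated aNog protein used at 0.15 µg/mL for 1 h at 4 C; z-score combines 667 nm fluorescence of each spot with its signal to noise.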 The note with it: small-molecule microarray, higher = more signal.
For assay [19], the target named is Torsin-1A-interacting protein 1 (Homo sapiens) (UniProt Q5JTV8). The experiment in a line: compound microarray binding of lysate hLAP1 – cell lysate, small-molecule microarray, COS7 lysate, 635/667 nm fluorescence, primary screen (AID 1116). The note with it: 635 nm fluorescence, higher = more signal.
Torsin-1A-interacting protein 1 (Homo sapiens), sequence (Q5JTV8 whole entry, looked up): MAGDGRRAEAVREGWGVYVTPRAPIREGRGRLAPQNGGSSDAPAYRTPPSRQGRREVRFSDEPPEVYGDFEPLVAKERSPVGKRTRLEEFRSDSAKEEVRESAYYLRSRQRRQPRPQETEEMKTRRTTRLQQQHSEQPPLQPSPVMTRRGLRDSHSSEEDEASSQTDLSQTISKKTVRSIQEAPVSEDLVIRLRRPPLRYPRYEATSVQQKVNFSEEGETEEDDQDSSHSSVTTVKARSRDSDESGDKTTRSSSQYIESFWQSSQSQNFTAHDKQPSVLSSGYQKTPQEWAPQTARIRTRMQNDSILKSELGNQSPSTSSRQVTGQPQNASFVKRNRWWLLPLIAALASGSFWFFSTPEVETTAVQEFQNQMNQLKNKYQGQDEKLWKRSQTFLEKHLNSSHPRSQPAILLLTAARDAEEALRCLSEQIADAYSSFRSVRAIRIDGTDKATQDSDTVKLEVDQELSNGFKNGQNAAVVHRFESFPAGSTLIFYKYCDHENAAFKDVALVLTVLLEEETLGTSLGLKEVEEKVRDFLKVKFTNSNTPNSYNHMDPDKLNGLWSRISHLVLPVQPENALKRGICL
The target of assay [20] is Alpha-bungarotoxin (Bungarus multicinctus) (UniProt P60615). The experiment in a line: compounds binding labelled alpha-BTX control protein – biochemical, small-molecule microarray, Alexa647 label, 635/667 nm fluorescence, artefact control for SMM control protein annotation, profiling panel (AID 1117). As to conditions: alpha-BTX-A647 binding fluorescence, higher = more signal.
Alpha-bungarotoxin (Bungarus multicinctus), sequence (P60615 whole entry, looked up): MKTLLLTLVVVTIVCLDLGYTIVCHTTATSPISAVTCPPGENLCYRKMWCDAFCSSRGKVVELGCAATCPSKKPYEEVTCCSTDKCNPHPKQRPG

Activity calls are given as the source filed them.

Results on six molecules are retold here after PubChem BioAssay.

For the molecule `COc1ccc(C(O)C2C=CC3C(=O)N(C)C(=O)C3N2Nc2ccccc2)cc1OCc1ccccc1` (stereo not given), the composite z-score in assay [1] came out at 1.1; in [2], 0.679; in assay [3], 0.85; in [5] it was 0.868; in [6] it was 0.841; in assay [7], 0.165. Besides, the composite z-score is 0.814 in assay [8]; -0.0523 in [9]; 0.152 in assay [10]; 1.43 in [11]; 0.195 in assay [13]; 1.52 in assay [14]. For the same molecule, the composite z-score in [15] is 0.519; in assay [16] it was -0.0529; in [17] it was -0.221; in [18], 0.289; in assay [19], 1.25; in assay [20] it was 1.79. In addition, the z-score was 0.89 (inactive) in assay [4] and -0.685 in assay [12].
For the molecule `CC(C)(C)OC(=O)CC[C@@]1(C(=O)O)N=C(c2ccc(OCCCO)cc2)O[C@@H]1c1ccccc1N=[N+]=[N-]`, the composite z-score was 1.67 in [1]; 1.16 in [2]; 1.36 in [3]; 0.991 in [5]; 0.357 in assay [6]; -0.288 in assay [7]. Further, the composite z-score in assay [8] was -0.153; in [9], -0.169; in [10], 1.33; in [11], 0.884; in [13] it was -0.486; in [14], 1.64. Also, the composite z-score was found to be 1.07 in [15]; 0.0711 in assay [16]; 0.309 in assay [17]; 0.58 in assay [18]; 1.06 in assay [19]; 1.15 in assay [20]. The results for the z-score in assay [4] and in assay [12] were -0.66 (inactive) and 2.94, respectively.
For `Cc1c(NC(=O)CC#N)c(=O)n(-c2ccccc2)n1C`, the composite z-score is 0.345 in assay [1]; -0.274 in assay [2]; -0.47 in [3]; 0.118 in assay [5]; 0.526 in assay [6]; 0.322 in assay [7]. In addition, the composite z-score in assay [8] is 0.367; in [9], 0.273; in assay [10] it was -0.256; in assay [11], 0.371; in assay [13], 0.364; in assay [14] it was 0.121. Also, the composite z-score is -0.235 in assay [15]; -0.0944 in [16]; 0.253 in assay [17]; -0.434 in assay [18]; 0.292 in [19]; 1.08 in assay [20]. The results for the z-score in assay [4] and in assay [12] were 0.933 (inactive) and -0.27, respectively.
`COCCOC(=O)N1C(=O)[C@@]2(c3cc(C#CCCO)ccc31)[C@H](c1ccc(O)cc1)N1[C@H](c3ccccc3)[C@H](c3ccccc3)OC(=O)[C@H]1[C@@H]2C(N)=O`: the composite z-score in assay [1] was 1.33; in assay [2], 0.407; in [3] it was 0.654; in assay [5] it was 0.173; in assay [6], 0.169; in assay [7] it was -0.709. The composite z-score in [8] was -0.0665; in [9], -0.282; in [10], 0.907; in [11], -0.0809; in assay [13], -0.597; in assay [14], -0.523. The composite z-score was 0.456 in assay [15]; -0.0118 in assay [16]; 0.0611 in [17]; 0.0157 in assay [18]; 0.393 in assay [19]; 0.755 in assay [20]. Moreover, the z-score is -0.626 (inactive) in assay [4] and -0.016 in [12].
With `Cc1ccc(S[C@]2(C(=O)NCC(C)C)CC(=O)N(Cc3ccccc3)[C@@H]2c2ccc(CO)cc2I)cc1`, the composite z-score amounted to 1.52 in assay [1]; 0.0143 in assay [2]; 0.388 in [3]; 0.417 in assay [5]; 0.441 in assay [6]; 0.287 in [7]. The composite z-score is 0.75 in assay [8]; 0.149 in [9]; 0.975 in assay [10]; 1.29 in assay [11]; 0.118 in [13]; 0.425 in [14]. In addition, the composite z-score in assay [15] was 0.473; in assay [16], -0.063; in assay [17] it was -0.196; in assay [18], -0.67; in [19], 0.0825; in assay [20] it was 0.545. The z-score in [4] was -0.531 (inactive); in [12] it was -2.6.
As for `CCOC(=O)C[C@H]1[C@H](OC(=O)c2ccccc2-c2ccccc2)[C@@H](NC(=O)c2ccc3ccccc3c2)c2cc(OCCCO)ccc2N1C(=O)c1ccc2ccccc2n1`, the composite z-score was -0.0144 in assay [1]; -0.228 in assay [2]; -0.154 in assay [3]; 0.533 in [5]; 0.119 in assay [6]; 0.289 in assay [7]. For the same molecule, the composite z-score in [8] was 0.521; in assay [9], -0.0224; in assay [10], 0.282; in [11], 1.12; in assay [13], 0.043; in assay [14], 0.0796. The composite z-score was -0.122 in [15]; -0.0441 in assay [16]; -0.214 in assay [17]; -0.364 in assay [18]; 0.4 in assay [19]; 0.164 in assay [20]. The figures for the z-score in assay [4] and in [12] were 0.411 (inactive) and -1.08, respectively.
